Assay outcomes: PubChem BioAssay, National Center for Advancing Translational Sciences (NCATS)
Compounds with a hit are over-represented: about 1.2% of the library has one in this group of screens.
AMA1 RON2 block – inhibitors of Plasmodium falciparum AMA1-RON2 interaction. AlphaScreen AMA1-biotinylated RON2 peptide binding. Potency, µM (doses to about 58.2 µM), actives largely listed as inhibitors. 360,000 tested, 0.2% active. AID 720542; further: nearly all actives have a fitted effect of over 45% in size
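AMA1 (3D7) with his tag at 25 nM final met compounds first, then biotinylated RON2 peptide at 25 nM; detection used donor plus acceptor beads, 10 µg/mL apiece, read by AlphaScreen after 30 min at room temperature.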
TbPYK inhibitor – T. brucei pyruvate kinase inhibition; Q57TT1; TbPYK enzyme, Kinase-Glo Plus ATP luminescence, 45 min; Potency, µM (series often up to 76.8 µM), most hits filed as inhibitors; 410,000 tested, 0.12% active; AID 624173; further: nearly all actives have a fitted effect of over 50% in size
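Activity of T. brucei pyruvate kinase was followed by Kinase-Glo Plus luminescence after the enzyme reacted 45 min at room temperature with 130 uM ADP (final) and substrate. Test compounds were added before ADP at multiple concentrations.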
NS1 inh – influenza NS1 inhibition | Potency, µM (doses to about 46.1 µM) | 270,000 tested, 0.4% active | AID 2326; calls by dose curve; further: actives are rising curves; nearly all actives have a fitted effect of over 50% in size
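In this qHTS, NS1 from influenza A is expressed in budding yeast, where it slows growth. Cells are switched from glucose to 2% galactose medium (pH 6.0, -URA), treated with compound, and growth recovery is read at OD600.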
Giardia FBPA inh-1 – Giardia lamblia aldolase inhibition; AID 2451; Potency, µM (titrated, usually from 59.6 µM), hits mostly inhibitors; 290,000 tested, 0.71% active; purified Giardia FBPA; A8B2U2; further: nearly all actives have a fitted effect of over 55% in size
Target sequence (A8B2U2 whole entry, looked up): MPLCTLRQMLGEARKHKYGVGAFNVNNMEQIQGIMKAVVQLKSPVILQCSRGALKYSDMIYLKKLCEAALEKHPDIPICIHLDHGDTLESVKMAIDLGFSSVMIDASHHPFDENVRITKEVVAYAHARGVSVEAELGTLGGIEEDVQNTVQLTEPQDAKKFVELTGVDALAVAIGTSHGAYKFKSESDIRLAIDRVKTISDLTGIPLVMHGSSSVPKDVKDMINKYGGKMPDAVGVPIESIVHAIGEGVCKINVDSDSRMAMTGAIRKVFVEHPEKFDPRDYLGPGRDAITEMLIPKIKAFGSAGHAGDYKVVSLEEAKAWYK
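40 nM FBPA preincubated 10 min at RT with compound (up to 57.5 uM final), then substrate plus GAPDH/TPI/NAD/arsenate coupling and diaphorase/resazurin added. Fluorescence read after 20 min at RT, 525/598 nm.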
LmPK inhibitor – LmPK (Leishmania mexicana) enzyme inhibition; Potency, µM (doses to about 57.5 µM), actives largely listed as inhibitors; AID 1721; 290,000 tested, 0.37% active; purified LmPK, Kinase-Glo ATP luminescence, 1 h
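In 50 mM imidazole pH 7.2 with 7 mM MgCl2, LmPK (0.1 nM) turned over PEP (0.5 mM) and ADP (0.1 mM) for 1 h at room temperature. Luciferase read-out of ATP.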
Giardia growth – blocks growth of Giardia lamblia trophozoites. shares compounds with Giardia FBPA inh-1. Giardia lamblia trophozoite growth inhibition. Potency, µM (titrated, usually from 57.5 µM), most hits filed as inhibitors. 1,500 tested, 5% active. AID 2785;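 further: trophozoites exposed to compound for 48 h at 37 °C; nearly all actives have a fitted effect of over 70% in size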
Mammal cell tox – mammalian cytotoxicity of Giardia aldolase inhibitor hits; shares compounds with Giardia FBPA inh-1; mammalian cell viability counter-screen, qHTS; Potency, µM (top dose mostly 57.5 µM), most hits filed as inhibitors; 1,500 tested, 4% active; AID 2786;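 further: Chinese hamster ovary cells used as mammalian cytotoxicity surrogate; viability measured as cellular ATP by luminescence; compound exposure lasted 48 h before reading; nearly all actives have a fitted effect of over 60% in size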
Giardia FBPA inh-2 – confirmation of Giardia fructose-bisphosphate aldolase inhibitors; shares compounds with Giardia FBPA inh-1; purified Giardia aldolase enzyme activity, qHTS; Potency, µM (doses to about 57.5 µM), actives largely listed as inhibitors; 1,500 tested, 5% active; AID 2787; further: nearly all actives have a fitted effect of over 45% in size
Rabbit FBPA inh – selectivity test for Giardia aldolase inhibitors: rabbit aldolase | shares compounds with Giardia FBPA inh-1 | Rabbit muscle FBPA enzyme inhibition, selectivity counter-screen | Potency, µM (titrated, usually from 57.5 µM), hits mostly inhibitors | 1,500 tested, 4% active | AID 2794; further: nearly all actives have a fitted effect of over 60% in size
GAPDH counter – counter-screen for Giardia aldolase inhibitors: GAPDH coupling enzyme | shares compounds with Giardia FBPA inh-1 | GAPDH coupling enzyme counterscreen, biochemical, qHTS | Potency, µM (highest dose often 57.5 µM), hits mostly inhibitors | 1,500 tested, 6% active; further: nearly all actives have a fitted effect of over 55% in size
A number is an active result; [ ] = dose if it differs, or a comment. Unless noted, the call rests on the fitted dose curve; in most records, active means well fitted curve in the direction sought with a large enough effect; inconclusive means small, poorly fitted or top-dose-only effect, or another doubt; inactive means no such curve, though single readings can be large; an effect the other way counts as inactive or inconclusive.

What do the screens show for `COc1ccc(-c2nn(-c3ccccc3)cc2/C=C2/SC(=S)N(CCC(=O)O)C2=O)cc1`?
AMA1 RON2 block: inactive; TbPYK inhibitor: inactive; NS1 inh: inactive; Giardia FBPA inh-1: inactive; LmPK inhibitor: inactive

Results for CC(=O)NNc1cccc(Cl)n1 ?
AMA1 RON2 block: inactive; TbPYK inhibitor: inactive; NS1 inh: inconclusive; Giardia FBPA inh-1: inactive; LmPK inhibitor: inactive

How did Cc1cccc(N(CC(=O)N/N=C/c2cc([N+](=O)[O-])ccc2Cl)S(C)(=O)=O)c1C do in these assays?
AMA1 RON2 block: inactive; TbPYK inhibitor: inactive; NS1 inh: inactive; Giardia FBPA inh-1: 18µM; LmPK inhibitor: inactive; Giardia growth: inactive; Mammal cell tox: inactive; Giardia FBPA inh-2: inactive; Rabbit FBPA inh: inactive; GAPDH counter: inconclusive

Results for c1ccc(-c2n[nH]c(-c3ccccn3)n2)cc1 ?
AMA1 RON2 block: inactive; TbPYK inhibitor: inactive; NS1 inh: inactive; Giardia FBPA inh-1: inactive; LmPK inhibitor: inconclusive

Results for COc1cccc(CN(C)CC(=O)Nc2cccc3ccccc23)c1 ?
AMA1 RON2 block: inactive; TbPYK inhibitor: inactive; Giardia FBPA inh-1: 18µM; LmPK inhibitor: inactive; Giardia growth: inactive[10.4 µM]; Mammal cell tox: inactive; Giardia FBPA inh-2: inactive; Rabbit FBPA inh: inactive; GAPDH counter: inactive

Results for N#C/C(=C/c1ccc(N2CCCCC2)o1)c1cccc(F)c1 ?
AMA1 RON2 block: inactive; TbPYK inhibitor: inactive; NS1 inh: inactive; Giardia FBPA inh-1: inconclusive; LmPK inhibitor: inactive

How did O=C(c1cccc(Cl)c1)N1CCN(CCCc2ccccc2)CC1 do in these assays?
AMA1 RON2 block: inconclusive; TbPYK inhibitor: inactive; NS1 inh: inactive; Giardia FBPA inh-1: 13µM; LmPK inhibitor: inactive; Giardia growth: inactive; Mammal cell tox: inactive; Giardia FBPA inh-2: inactive; Rabbit FBPA inh: inactive; GAPDH counter: inactive

How did COc1ccc(NC(=S)NCCCN2CCCC2)cc1Cl do in these assays?
AMA1 RON2 block: inactive; TbPYK inhibitor: inactive; NS1 inh: inactive; Giardia FBPA inh-1: 8.9µM; LmPK inhibitor: inactive; Giardia growth: inconclusive; Mammal cell tox: 32µM; Giardia FBPA inh-2: inconclusive; Rabbit FBPA inh: inactive; GAPDH counter: inconclusive

What do the screens show for `O=C(CSc1ccccc1)Nc1nnc(C2CC2)s1`?
AMA1 RON2 block: inactive; TbPYK inhibitor: inactive; NS1 inh: inactive; Giardia FBPA inh-1: 14µM; LmPK inhibitor: inactive; Giardia growth: inconclusive; Mammal cell tox: inactive; Giardia FBPA inh-2: inactive; Rabbit FBPA inh: inactive; GAPDH counter: inactive

How did COc1ccc(COCC(O)CN2CCCC(C(F)(F)F)C2)cc1 (stereo unspecified) do in these assays?
NS1 inh: inactive; Giardia FBPA inh-1: 11.2µM; LmPK inhibitor: inactive; Giardia growth: inactive; Mammal cell tox: inactive; Giardia FBPA inh-2: inactive; Rabbit FBPA inh: inactive; GAPDH counter: inactive

What do the screens show for `CC(C)(C)Nc1oc(-c2ccccc2)nc1-c1ccccc1F`?
Giardia FBPA inh-1: inactive

Results for Cc1nn(CCc2n[nH]c(=S)n2C)c(C)c1Br ?
AMA1 RON2 block: inactive; TbPYK inhibitor: inconclusive; NS1 inh: inactive; Giardia FBPA inh-1: inactive; LmPK inhibitor: inactive

What do the screens show for `COCc1cc(=O)[nH]c(-c2csc(C)n2)n1`?
AMA1 RON2 block: inactive; TbPYK inhibitor: inactive; NS1 inh: inactive; Giardia FBPA inh-1: 4.5µM; LmPK inhibitor: inactive; Giardia growth: inactive; Mammal cell tox: inactive; Giardia FBPA inh-2: inactive; Rabbit FBPA inh: inactive; GAPDH counter: inactive
